Our source for the PBM binding z-score values is the supplement of paper PMC6555819.

The subject of the first experiment is LXRa:RXRa (NR concentration 270 nM, RXRa partner concentration 90 nM). Kind of experiment: PBM binding z-score (relative to random genomic background probes); higher = stronger binding; sequences stand for … in GC…GCGATTGACAGCGTAGAATGAAGG
In a few lines: (§1)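 Each nuclear receptor dimer, without ligand, was incubated for 1 h on custom Agilent 4×180K protein-binding microarrays. Binding was detected with antibodies against each partner (one per run), and scanned fluorescence was regression-normalized. The binding z-scores are referenced to random human genomic background probes.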
The sequence AATACAGCGTCATCGTAGGCCAGAGTACGCACAG displayed a PBM binding z-score of -0.432.

In the case of CGTCAAAGTTCAACTCAGGTAACGTAAAGCACGC, the PBM binding z-score was found to be 6.43.

ATATGTAGGTTAAGGGTGATTCAGGTTGGTTCGC returned a PBM binding z-score of 1.63.

Consider CCAGACAGGTGAAAGATAACTCAGTCTGGTACGC, for which the PBM binding z-score was determined as 0.0578.

TCTAGTTGATCAAAGGTCACACACTCGAAATGCG showed a PBM binding z-score of 5.85.

Sequence TCTCGGAGGACAGGAAGGTCAGAGCTTTCCAGAG displayed a PBM binding z-score of 1.07.

Turning to CTCTAAAGGTCGGTTGAGGTGAGTATACGGATAA, the PBM binding z-score turned out to be 2.21.

Consider CGTCCAAGGTCAGAGAGGTTAGTGAATGCCGAGT, for which the PBM binding z-score was 3.46.

Regarding CCGACTGCGGCAAGGTTACCATAACGCACAGCCA, the PBM binding z-score is 0.827.

The sequence CCTAGCAGGACAATCTGGGTCACTCAAGGCTTGA came in with a PBM binding z-score of 0.686.

Consider AGGCAAAGTTCACTAGGTAACGTAAGATTCAGCT, for which the PBM binding z-score stood at 5.15.

For CTCGAAAGGACGGTTGAGGTGAGTATACGGATAA, the PBM binding z-score is -0.351.

Sequence CGAACGAGGGCATGAGTCGATAGCAAATGCCGAT returned a PBM binding z-score of 0.268.

On to CCTACTTGGCCAAAAAGGTCATTGATGCCGATAA, for which the PBM binding z-score is 4.79.

CCTACTGGGCCATCAGGTCATTAATATCAACGTT had a PBM binding z-score of 0.82.

Turning to TCTAGTTGGTCAGGGAGGTCACACACGACGGGTA, the PBM binding z-score amounted to 3.3.

Take GCTAGCAGGCCAATTGGGTCACTCAATGACGGGC: the PBM binding z-score is -0.159.

Another experiment deals with LXRa homodimer (NR concentration 270 nM). The experiment is described as above. In a few lines:
as §1
For CCTACTGGGCCAACGTCATTGATCAGTCAAAGCA, the PBM binding z-score was -0.262.

Sequence CCGACTCGGGCAGAAAGGTTACCATACCATCCGG came in with a PBM binding z-score of -0.128.

In turn, CCTTCTGGGCCACGAAAGGTCATTGATTCAGTGA showed a PBM binding z-score of 4.66.

ACTAGCAGGCCGAGGGTCACTCAAGATTAGTCCG: the PBM binding z-score was -0.557.

CCTATTAGTTGACCATAAGGGCAACCGAAGCTCG: the PBM binding z-score worked out at 0.64.

The sequence ACTATTAGTTGACTTACGGCAACCGATACGACGC came in with a PBM binding z-score of 0.174.

Consider CCGGCTAGGTCAATGGTCAGCTAAAGCAGCTCGC, for which the PBM binding z-score is -0.137.

Turning to TCTAGCAGGCCAGAGGGTCGCTCAAGAGGTACGG, the PBM binding z-score is -0.98.

ACTTCCGGGTCAACGAGGTTATAGCACGCGTATA yielded a PBM binding z-score of 0.851.

As for CCGACTGAGGCATAAGGTTACCATAAGCCAGCCC, the PBM binding z-score is -0.182.

GGAACGAGGGCAAGTTGACAGCAGAGTTTGATGG showed a PBM binding z-score of -0.472.

Consider CCAGACTGGTGAGAAGGTAACTCAGCCTCGATTA, for which the PBM binding z-score was -0.22.

In turn, CGTCCAAGGTCAGAGAGGTCAGTGGATGCCGAGT displayed a PBM binding z-score of 3.43.

In turn, TCGGACAGGTGAAGGTAACTCAGGTACGCAGTCG displayed a PBM binding z-score of 0.174.

The sequence GCTATTAGTTGAAAGGGCAACCGAATGATTCTCG came in with a PBM binding z-score of 0.435.

Sequence ACAGACAGGTGATGAAGGTGACTCAGGCTATCAT showed a PBM binding z-score of -0.267.

The sequence ACTATTAGTTGAGACGATGGCAACCGATAGGTTG gave a PBM binding z-score of 0.0381.

The sequence ACACCAAGGTGATCGTGAGGTCGTTGATACTAAC returned a PBM binding z-score of 0.495.

Regarding TGAATGAGGTTATAAAATCAGGGAACGTTGCAAA, the PBM binding z-score is -0.31.

TATACAGGGTCAAAAGCCAGAGTACGAATGTCGA came in with a PBM binding z-score of 1.74.

ACTTACGGGTCACCGAGGTTATAGCACGCGTATA: the PBM binding z-score is 1.1.

In turn, TCTGGTAGGTCAGTTGGTCAGCTAACGAGCTGCC had a PBM binding z-score of 0.0494.

Sequence AATACAGCGTCATCGTAGGCCAGAGTACGCACAG yielded a PBM binding z-score of -0.689.

As to CGTCAAAGTTCAACTCAGGTAACGTAAAGCACGC, the PBM binding z-score is 4.59.

For ATATGTAGGTTAAGGGTGATTCAGGTTGGTTCGC, the PBM binding z-score is 0.808.

For the sequence CCAGACAGGTGAAAGATAACTCAGTCTGGTACGC, the PBM binding z-score was -0.199.

TCTAGTTGATCAAAGGTCACACACTCGAAATGCG showed a PBM binding z-score of 3.84.

In turn, TCTCGGAGGACAGGAAGGTCAGAGCTTTCCAGAG registered a PBM binding z-score of 0.00105.

Sequence CTCTAAAGGTCGGTTGAGGTGAGTATACGGATAA returned a PBM binding z-score of 0.211.

CGTCCAAGGTCAGAGAGGTTAGTGAATGCCGAGT had a PBM binding z-score of 0.378.

CCGACTGCGGCAAGGTTACCATAACGCACAGCCA yielded a PBM binding z-score of 0.0346.

Turning to CCTAGCAGGACAATCTGGGTCACTCAAGGCTTGA, the PBM binding z-score was -0.28.

AGGCAAAGTTCACTAGGTAACGTAAGATTCAGCT: the PBM binding z-score came to 2.57.

CTCGAAAGGACGGTTGAGGTGAGTATACGGATAA gave a PBM binding z-score of -0.439.

Turning to CGAACGAGGGCATGAGTCGATAGCAAATGCCGAT, the PBM binding z-score was -0.569.

Regarding CCTACTTGGCCAAAAAGGTCATTGATGCCGATAA, the PBM binding z-score was 3.93.

For the sequence CCTACTGGGCCATCAGGTCATTAATATCAACGTT, the PBM binding z-score was 1.3.

Regarding TCTAGTTGGTCAGGGAGGTCACACACGACGGGTA, the PBM binding z-score came out at 2.44.

Turning to GCTAGCAGGCCAATTGGGTCACTCAATGACGGGC, the PBM binding z-score was -0.545.

Another experiment has as its system LXRb:RXRa (NR concentration 270 nM, RXRa partner concentration 90 nM). The experiment is described as above. In outline: as §1
CCTACTGGGCCAACGTCATTGATCAGTCAAAGCA registered a PBM binding z-score of -0.492.

Sequence CCGACTCGGGCAGAAAGGTTACCATACCATCCGG gave a PBM binding z-score of 0.841.

For CCTTCTGGGCCACGAAAGGTCATTGATTCAGTGA, the PBM binding z-score worked out at 4.55.

Consider ACTAGCAGGCCGAGGGTCACTCAAGATTAGTCCG, for which the PBM binding z-score was 1.31.

CCTATTAGTTGACCATAAGGGCAACCGAAGCTCG gave a PBM binding z-score of 0.736.

In turn, ACTATTAGTTGACTTACGGCAACCGATACGACGC registered a PBM binding z-score of 0.412.

As for CCGGCTAGGTCAATGGTCAGCTAAAGCAGCTCGC, the PBM binding z-score was 1.48.

TCTAGCAGGCCAGAGGGTCGCTCAAGAGGTACGG: the PBM binding z-score is -0.425.

Turning to ACTTCCGGGTCAACGAGGTTATAGCACGCGTATA, the PBM binding z-score amounted to 4.24.

The sequence CCGACTGAGGCATAAGGTTACCATAAGCCAGCCC gave a PBM binding z-score of 1.05.

As for GGAACGAGGGCAAGTTGACAGCAGAGTTTGATGG, the PBM binding z-score came out at 0.324.

In the case of CCAGACTGGTGAGAAGGTAACTCAGCCTCGATTA, the PBM binding z-score is -0.472.

For the sequence CGTCCAAGGTCAGAGAGGTCAGTGGATGCCGAGT, the PBM binding z-score amounted to 4.38.

TCGGACAGGTGAAGGTAACTCAGGTACGCAGTCG returned a PBM binding z-score of 0.636.

The sequence GCTATTAGTTGAAAGGGCAACCGAATGATTCTCG had a PBM binding z-score of 0.971.

The sequence ACAGACAGGTGATGAAGGTGACTCAGGCTATCAT yielded a PBM binding z-score of 0.143.

In turn, ACTATTAGTTGAGACGATGGCAACCGATAGGTTG showed a PBM binding z-score of -0.527.

On to ACACCAAGGTGATCGTGAGGTCGTTGATACTAAC, for which the PBM binding z-score is 1.38.

In the case of TGAATGAGGTTATAAAATCAGGGAACGTTGCAAA, the PBM binding z-score turned out to be 1.02.

In the case of TATACAGGGTCAAAAGCCAGAGTACGAATGTCGA, the PBM binding z-score was determined as 4.3.

As for ACTTACGGGTCACCGAGGTTATAGCACGCGTATA, the PBM binding z-score turned out to be 4.77.

As for TCTGGTAGGTCAGTTGGTCAGCTAACGAGCTGCC, the PBM binding z-score was found to be 1.09.

As for AATACAGCGTCATCGTAGGCCAGAGTACGCACAG, the PBM binding z-score is -0.757.

Consider CGTCAAAGTTCAACTCAGGTAACGTAAAGCACGC, for which the PBM binding z-score turned out to be 4.35.

In turn, ATATGTAGGTTAAGGGTGATTCAGGTTGGTTCGC registered a PBM binding z-score of 1.73.

CCAGACAGGTGAAAGATAACTCAGTCTGGTACGC: the PBM binding z-score is -0.0465.

In the case of TCTAGTTGATCAAAGGTCACACACTCGAAATGCG, the PBM binding z-score turned out to be 5.63.

Sequence TCTCGGAGGACAGGAAGGTCAGAGCTTTCCAGAG had a PBM binding z-score of 0.899.

CTCTAAAGGTCGGTTGAGGTGAGTATACGGATAA had a PBM binding z-score of 1.61.

CGTCCAAGGTCAGAGAGGTTAGTGAATGCCGAGT gave a PBM binding z-score of 2.89.

In the case of CCGACTGCGGCAAGGTTACCATAACGCACAGCCA, the PBM binding z-score came out at 0.9.

As for CCTAGCAGGACAATCTGGGTCACTCAAGGCTTGA, the PBM binding z-score came out at 0.742.

Consider AGGCAAAGTTCACTAGGTAACGTAAGATTCAGCT, for which the PBM binding z-score was determined as 3.12.

The sequence CTCGAAAGGACGGTTGAGGTGAGTATACGGATAA yielded a PBM binding z-score of -0.303.

On to CGAACGAGGGCATGAGTCGATAGCAAATGCCGAT, for which the PBM binding z-score is -0.0412.

Consider CCTACTTGGCCAAAAAGGTCATTGATGCCGATAA, for which the PBM binding z-score stood at 4.61.

With CCTACTGGGCCATCAGGTCATTAATATCAACGTT, the PBM binding z-score stood at 1.37.

As to TCTAGTTGGTCAGGGAGGTCACACACGACGGGTA, the PBM binding z-score stood at 3.24.

GCTAGCAGGCCAATTGGGTCACTCAATGACGGGC: the PBM binding z-score is -0.122.
